# Reference: PubChem BioAssay (NCATS)
# Values joined by “and” are separate entries in the source; they are usually repeats but may differ in a detail not shown here. Equal entries are not always repeated. Results filed as inconclusive are left out. Entries that show only a call come without a potency. Active and inactive are the calls of the source. Unless noted, calls follow the shape of the dose curve; as a rule, active = well fitted curve in the direction sought with a large enough effect; inconclusive = small, poorly fitted or top-dose-only effect, or another doubt; inactive = no such curve, though single readings can be large; an effect the other way counts as inactive or inconclusive.
# Columns and labels:
# [1] = target: Calcium and integrin-binding protein 1 (Homo sapiens) (UniProt Q99828); assay: Primary qHTS for Identification of Calcium Integrin Binding Protein 1 (CIB1) Competitor (AID 1508620); conditions: CIB1-GST / FITC-alphaIIb peptide fluorescence polarization; series mostly up to 57.7 µM;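 also: GST tagged CIB1 binding a fluorescein labelled alphaIIb integrin peptide tracer; top concentration of the series differs between compounds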
# Summary of the method: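 Fluorescence polarization competition: CIB1-GST (1 uM final) preincubated with compound 15 min at room temperature, then FITC-labeled alphaIIb peptide (100 nM final) added for another 15 min. Polarization read at Ex 480/Em 540.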
# [2] = Primary qHTS for small molecule stabilizers of the endoplasmic reticulum resident proteome: Secreted ER Calcium Modulated Protein (SERCaMP) assay (AID 1508630); conditions: SH-SY5Y GLuc-SERCaMP (Gaussia luciferase released on ER calcium loss) secretion, thapsigargin, luminescence; series mostly up to 38.4 µM
# Summary of the method: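 GLuc-SERCaMP-expressing SH-SY5Y cells, pretreated 16 h with compound, are challenged with thapsigargin to empty ER calcium stores; after 4 h, coelenterazine is added directly to the medium and luminescence is imaged.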
# [3] = Primary qHTS for inhibitors of nuclear receptor binding SET domain protein 2 (NSD2) in an isogenic RCH-ACV NSD2 p.E1099K mutant (9B) (AID 1645876); conditions: RCH-ACV NSD2 E1099K (9B) viability, CellTiter-Glo, 72 h; series mostly up to 44.9 µM; also: nearly all actives have a fitted effect of over 70% in size; also: potency is read from the fitted curve at half-maximal effect
# [4] = Primary qHTS for inhibitors of nuclear receptor binding SET domain protein 2 (NSD2) in an RCH-ACV wild type WT cells (2C) (AID 1645877); conditions: RCH-ACV (leukaemia line) NSD2 WT (2C) viability, CellTiter-Glo, 72 h; series mostly up to 44.9 µM; also: potency is read from the fitted curve at half-maximal effect; nearly all actives have a fitted effect of over 70% in size
# [5] = target: Catechol O-methyltransferase (Homo sapiens) (UniProt P21964); assay: Confirmatory Screen for Target Class Profiling of Small Molecule Inhibitors of Methyltransferases (AID 1745852); conditions: MTase-Glo luminescence, SAH detection, recombinant enzyme; measured here: COMT max response; stronger effect = lower value
# [6] = target: Guanidinoacetate N-methyltransferase (Homo sapiens) (UniProt Q14353); assay: as above; conditions: MTase-Glo luminescence, SAH detection, recombinant enzyme; activity change, negative = inhibition: at 57.3 µM (top of the series); series mostly up to 57.3 µM
# [7] = target: Cytochrome P450 2D6 (Homo sapiens) (UniProt P10635); assay: Cytochrome P450 family 2 subfamily D member 6 (CYP2D6) small molecule antagonists: luciferase biochemical (cell-free) qHTS assay (AID 1645840; active = well fitted curve in the direction sought with a large enough effect in the repeat runs; an effect the other way counts as inactive or inconclusive; also: nearly all actives have a fitted effect of over 55% in size; also: potency is read from the fitted curve at half-maximal effect); conditions: P450-Glo CYP2D6 enzyme, luciferin luminescence, 1 h; series mostly up to 57.4 µM
# Summary of the method: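 P450-Glo luminescent screen: recombinant CYP2D6 enzyme–proluciferin substrate mix preincubated with compound 10 min at room temperature, then NADPH regeneration added for 1 h at room temperature. Detection reagent added for 20 min; luciferin light read as relative luminescence units.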
# [8] = target: Cytochrome P450 2C9 (Homo sapiens) (UniProt P11712); assay: Cytochrome P450 family 2 subfamily C member 9 (CYP2C9) small molecule antagonists: luciferase biochemical (cell-free) qHTS assay (AID 1645842; active = well fitted curve in the direction sought with a large enough effect in the repeat runs; an effect the other way counts as inactive or inconclusive; also: potency is read from the fitted curve at half-maximal effect; nearly all actives have a fitted effect of over 55% in size); conditions: P450-Glo CYP2C9 enzyme assay, luciferin luminescence; series mostly up to 57.4 µM
# Summary of the method: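 Luminescence, after 20 min with luciferin detection reagent, reflected CYP2C9 turnover during a 1 h NADPH-driven reaction at 37C. Enzyme-substrate mix contained 0.4% bovine serum albumin and was preincubated with compound 10 min at room temperature.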
# Calcium and integrin-binding protein 1 (Homo sapiens), sequence (Q99828 whole entry, looked up): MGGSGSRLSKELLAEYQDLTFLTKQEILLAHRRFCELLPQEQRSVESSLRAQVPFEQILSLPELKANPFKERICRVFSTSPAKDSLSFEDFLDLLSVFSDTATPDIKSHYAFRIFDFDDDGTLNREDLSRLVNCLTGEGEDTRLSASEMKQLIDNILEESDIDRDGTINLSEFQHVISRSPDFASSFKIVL
# Cytochrome P450 2D6 (Homo sapiens), sequence (P10635 whole entry, looked up): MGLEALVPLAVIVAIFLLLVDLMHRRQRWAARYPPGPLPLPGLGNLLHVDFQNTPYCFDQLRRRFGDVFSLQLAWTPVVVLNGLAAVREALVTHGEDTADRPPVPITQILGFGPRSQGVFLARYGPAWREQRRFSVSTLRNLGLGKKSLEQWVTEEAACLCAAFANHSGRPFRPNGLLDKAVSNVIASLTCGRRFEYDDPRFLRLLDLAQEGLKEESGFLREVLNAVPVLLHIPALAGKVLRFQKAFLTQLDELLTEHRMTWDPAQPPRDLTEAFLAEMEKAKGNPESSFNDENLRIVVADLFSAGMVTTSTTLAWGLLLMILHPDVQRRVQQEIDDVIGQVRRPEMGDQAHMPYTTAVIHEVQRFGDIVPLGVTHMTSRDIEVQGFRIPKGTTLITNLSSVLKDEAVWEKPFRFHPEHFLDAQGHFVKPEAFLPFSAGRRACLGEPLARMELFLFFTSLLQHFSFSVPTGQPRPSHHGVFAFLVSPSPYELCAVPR
# Cytochrome P450 2C9 (Homo sapiens), sequence (P11712 whole entry, looked up): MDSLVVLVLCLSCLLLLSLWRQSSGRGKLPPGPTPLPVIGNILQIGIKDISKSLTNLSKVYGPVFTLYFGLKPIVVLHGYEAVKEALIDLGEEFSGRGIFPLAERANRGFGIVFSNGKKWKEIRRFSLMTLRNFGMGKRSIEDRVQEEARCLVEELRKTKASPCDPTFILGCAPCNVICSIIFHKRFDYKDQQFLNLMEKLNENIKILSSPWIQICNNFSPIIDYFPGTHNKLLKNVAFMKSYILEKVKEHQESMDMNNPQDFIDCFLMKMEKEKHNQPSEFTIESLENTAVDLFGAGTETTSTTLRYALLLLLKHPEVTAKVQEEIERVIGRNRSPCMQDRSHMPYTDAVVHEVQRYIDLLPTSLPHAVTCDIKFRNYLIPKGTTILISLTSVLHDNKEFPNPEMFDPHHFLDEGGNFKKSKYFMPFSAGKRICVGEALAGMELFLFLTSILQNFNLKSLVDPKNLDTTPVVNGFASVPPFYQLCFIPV
# Catechol O-methyltransferase (Homo sapiens), sequence (P21964 whole entry, looked up): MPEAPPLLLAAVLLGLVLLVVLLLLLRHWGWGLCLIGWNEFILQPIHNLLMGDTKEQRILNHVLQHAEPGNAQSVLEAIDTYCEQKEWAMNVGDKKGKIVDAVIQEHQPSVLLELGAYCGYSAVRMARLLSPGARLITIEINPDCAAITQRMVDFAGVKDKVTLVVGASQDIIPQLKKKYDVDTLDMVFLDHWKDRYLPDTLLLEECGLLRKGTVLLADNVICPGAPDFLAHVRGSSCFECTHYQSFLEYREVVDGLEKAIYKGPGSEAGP
smiles,measurement,setting,value
C=C1CCC2[C@](C)(CO)C(O)CC[C@]2(C)C1CC=C1C(=O)OCC1O (stereo partly drawn),Potency,[1],inactive
same,outcome,[2],inactive
CCC(C=C[C@@H]1OC(=O)C=C[C@H]1C)=C[C@H](C)CC=CC(C)=C[C@@H](C)C(=O)[C@@H](C)[C@H](O)[C@@H](C)CC(C)=CC(=O)O,"activity change, negative = inhibition",[1],3.68% [at 2.24 µM] (inactive)
same,"activity change, negative = inhibition",[2],41.2% [at 1.51 µM] (inactive)
C=C1C(=CC=C2CCC[C@]3(C)[C@@H]([C@H](C)CCCC(C)(C)O)CC[C@@H]23)C[C@@H](O)C[C@@H]1O,Potency,[1],inactive
same,outcome,[2],inactive
O=C(C[C@@H]1CC=CCCC(=O)O[C@H](c2ccccc2)CNC1=O)NCc1ccc(Cl)cc1,Potency,[1],inactive
same,outcome,[2],inactive
C=C1C[C@@]2(O)O[C@@]3(C[C@H]2C(C)C)[C@H](C)CC[C@H]13,Potency,[1],inactive
same,outcome,[2],inactive
O=C(C=CC=Cc1ccc2c(c1)OCO2)N1CCCCC1,Potency,[1],inactive
same,outcome,[2],inactive
O=C(NC1CC1)c1cccc(-c2ccc3c(NC(=O)C4CC4)n[nH]c3c2)c1,Potency,[1],inactive
same,outcome,[2],inactive
same,Potency,[3],8.33 µM (active)
same,Potency,[4],5250 nM (active)
Cc1cnc(NC(=O)Nc2cc(Br)c(C)cc2OC[C@@H]2CNCCO2)cn1,Potency,[1],inactive
same,outcome,[2],inactive
same,Potency,[3],1.05 µM (active)
same,Potency,[4],934 nM (active)
CCC[C@H]1C[C@H](C(=O)N[C@@H]([C@@H]2O[C@@H](SC)[C@@H](O)[C@@H](O)[C@@H]2O)[C@H](C)Cl)N(C)C1,Potency,[1],inactive
same,outcome,[2],inactive
same,Potency,[3],inactive
Cn1c(Nc2ccc(C(F)(F)F)cc2)nc2cc(Oc3ccnc(-c4ncc(C(F)(F)F)[nH]4)c3)ccc21,Potency,[1],inactive
same,outcome,[2],inactive
same,Potency,[3],7.31 µM (active) and 5.25 µM (active)
same,Potency,[4],8.2 µM (active) and 4.17 µM (active)
CCN(CC)Cc1ccc2cc(COC(=O)Nc3ccc(C(=O)NO)cc3)ccc2c1,Potency,[1],inactive
same,outcome,[2],inactive
same,Potency,[3],290 nM (active) and 742 nM (active)
same,activity,[5],0%
same,"activity change, negative = inhibition",[6],-6.61%
COc1ccc(Nc2cc(-c3cnc(N)nc3)nc(N3CCOCC3)n2)cn1,Potency,[1],inactive
same,outcome,[2],inactive
same,Potency,[7],inactive
same,Potency,[8],8.49 µM (active)
same,Potency,[3],0.525 µM (active)
same,Potency,[4],590 nM (active)
FC(F)c1nc2ccccc2n1-c1nc(N2CCOCC2)nc(N2CCOCC2)n1,Potency,[1],inactive
same,outcome,[2],inactive
same,Potency,[7],inactive
same,Potency,[8],1.69 µM (active)
same,Potency,[3],57.8 nM (active) and 41.7 nM (active)
same,Potency,[4],72.8 nM (active) and 105 nM (active)
O=C(C=Cc1ccc(CN(CCO)CCc2c[nH]c3ccccc23)cc1)NO,Potency,[1],inactive
same,outcome,[2],inactive
CS(=O)(=O)N1CCc2c(-c3cnc(N)nc3)nc(N3CCOCC3)nc21,Potency,[1],inactive
same,outcome,[2],inactive
same,Potency,[7],inactive
same,Potency,[3],920 nM (active) and 468 nM (active)
same,Potency,[4],459 nM (active) and 468 nM (active)
CC(C)n1cnc2c(NCCc3ccc(O)cc3)nc(-c3csc4ccccc34)nc21,Potency,[1],inactive
same,outcome,[2],inactive
same,Potency,[8],2.68 µM (active)
same,Potency,[3],20.5 µM (active)
c1cncc(CN2CCC(n3ncc4c(N5CCOCC5)nc(-c5ccc6[nH]ccc6c5)nc43)CC2)c1,Potency,[1],inactive
same,outcome,[2],inactive
same,Potency,[8],1.9 µM (active)
same,Potency,[3],916 nM (active) and 833 nM (active)
same,Potency,[4],1.15 µM (active) and 1.05 µM (active)
NC(=O)N1CCC(CC(=O)N2CCC([C@H]3c4ncc(Br)cc4CCc4cc(Cl)cc(Br)c43)CC2)CC1,Potency,[1],inactive
same,outcome,[2],inactive
same,Potency,[3],14.8 µM (active)
COc1cc(C)c(C=CC(C)=CC=CC(C)=CC(=O)O)c(C)c1C,Potency,[1],inactive
same,outcome,[2],inactive
same,Potency,[7],inactive
same,Potency,[8],23.9 µM (active)
CC(O)(C#Cc1ccc2c(c1)N(c1nc(N)ncc1Cl)CC2)c1nccs1 (stereo not drawn),Potency,[1],inactive
same,outcome,[2],inactive
same,Potency,[7],9.52 µM (active)
same,Potency,[8],1.07 µM (active)
same,Potency,[3],13.2 µM (active)
same,Potency,[4],13200 nM (active)
O=C(NNC(=O)c1ccc(CNS(=O)(=O)c2ccc(F)c(Cl)c2)cc1)c1ccccc1,Potency,[1],inactive
same,outcome,[2],inactive
CCC(C(=O)O)C1CCC(C)C(C(C)C(O)C(C)C(=O)C(CC)C2OC3(C=CC(O)[C@@]4(CC[C@](C)(C5CC[C@@](O)(CC)C(C)O5)O4)O3)C(C)CC2C)O1 (stereo partly drawn),Potency,[1],inactive
same,outcome,[2],inactive
same,Potency,[3],0.468 µM (active)
same,Potency,[4],417 nM (active)
C#Cc1cccc(Nc2ncnc3cc(OCCOC)c(OCCO)cc23)c1,Potency,[1],inactive
same,outcome,[2],inactive
same,Potency,[7],8.49 µM (active)
same,Potency,[3],14.8 µM (active)
